# Laboratory results from PubChem BioAssay (NCATS).
# A number with no mark means an inactive call. Records with an inconclusive call do not appear. Active and inactive are the calls of the source. Unless noted, calls come from the whole dose curve; as a rule, active = well fitted curve in either direction with a large enough effect (not every such curve was filed as active); inconclusive = small, poorly fitted or top-dose-only effect, or another doubt; inactive = flat fitted curve, though single readings scatter.
# Tests used:
# [1] = biological target: Lysosomal acid glucosylceramidase (Homo sapiens) (UniProt P04062); assay: Glucocerebrosidase-p2 (AID 348; in the data active = potency below about 10 µM; note: potency is the fitted concentration of half-maximal effect); settings: purified GBA, blue fluorogenic substrate, 40 min
# Procedure, shortened: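 Compounds titrated from 0.6 nM upwards against 0.2 nM enzyme in pH 5.9 citric acid/KH2PO4, taurocholate, tween-20; blue fluorogenic substrate 80 uM, 40 min room temperature, stopped and read Ex 365/Em 440 for AC50.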
# [2] = AP1 Signaling Pathway (AID 357); settings: ME-180 AP-1-bla reporter, EGF-induced, beta-lactamase ratio, 5 h; at 7.69 µM (top of the series) unless noted; note: % is set by controls: 0 for no effect and ±100 for the full control effect
# Procedure, shortened: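 ME-180 cells with beta-lactamase reporter under AP-1 response element, stimulated with EC50 EGF; compounds tested in titration series, 5 h at 37 °C. CCF4 substrate added 2.5 h at room temperature; 460/530 nm emission ratio gave %activity and AC50.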
# [3] = biological target: Cytochrome P450 1A2 (Homo sapiens) (UniProt P05177); assay: p450-cyp1a2 (AID 410; calls by dose curve; note: potency is the fitted concentration of half-maximal effect;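 for activity change, negative = inhibition: -100% = full effect of reference inhibitor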); settings: recombinant CYP1A2, luciferin-ME demethylation, luminescence; series mostly up to 11.4 µM
# Procedure, shortened: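 Human CYP1A2 (20nM) demethylated Luciferin-ME at its Km (100uM) in 100mM KPO4. After 10 min compound preincubation, NADPH regeneration ran the reaction 60 min at room temperature. Luciferin was read by luminescence, normalized to 57 uM furafylline.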
# [4] = NFAT Signaling Pathway (AID 444); settings: Jurkat NFAT-bla M1, carbachol, beta-lactamase ratio, 5 h; at 7.69 µM (top of the series) unless noted;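 note: carbachol stimulus at about its EC50 of 1 µM final; % is set by controls: 0 for no effect and ±100 for the full control effect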
# Procedure, shortened: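 Read-out: CCF4 FRET ratio (460 nm/530 nm) after 1 h RT dye loading, used for %activity and AC50 from titration series. Cells: Jurkat NFAT-β-lactamase/M1 line, treated with compound plus 1 uM carbachol for 5 h, 37 °C.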
# [5] = Stat Signaling Pathway (AID 446); settings: ME-180 (cervical carcinoma) SIE beta-lactamase reporter, IL-6 stimulated, 5 h; at 7.69 µM (top of the series) unless noted;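 note: ME-180 cervical cancer cells given 40 pM IL-6 alongside compound; SIE-controlled beta-lactamase reporter measured as 460/530 nm FRET emission ratio; % is set by controls: 0 for no effect and ±100 for the full control effect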
# Procedure, shortened: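 IL-6/STAT signaling read in ME-180 cells via an SIE beta-lactamase reporter. Stimulus was 40 pM IL-6 (its AC50) for 5 hrs, so both activation and inhibition register.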
# [6] = biological target: Glucocorticoid receptor (Homo sapiens) (UniProt P04150); assay: GR-GFP Redistribution (AID 450;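 active = compounds whose dose series gives a full or clear partial fitted curve of increased nuclear translocation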; note: potency is the fitted concentration of half-maximal effect); settings: U2OS GR-GFP nuclear translocation, laser cytometry, 2 h
# [7] = biological target: Glucocorticoid receptor (Homo sapiens) (UniProt P04150); assay: GR-EFC Redistribution (AID 451; calls by dose curve; note: potency is the fitted concentration of half-maximal effect); settings: CHO-K1 GR-EFC translocation, beta-gal luminescence, 2 h
# Procedure, shortened: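 Translocation of GR-ED fusion to nuclear EA restores b-gal, read by luminescence after 1 h room-temperature detection. Engineered CHO-K1 biosensor cells, 1,000/well, exposed 2 h at 37 C to titrations up to 46 uM final.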
# [8] = biological target: Mitogen-activated protein kinase 10 (Mus musculus) (UniProt Q61831); assay: JNK3 AlphaScreen Assay (AID 530); settings: JNK3 lysate, c-Jun phosphorylation; series mostly up to 11.4 µM;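 note: kinase came from lysate of stimulated human HepG2 cells; signal reports phosphorylation of biotinylated GST-cJun 1-79 at Ser73 with 10 µM ATP; % is set by controls: 0 for no effect and ±100 for the full control effect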
# Procedure, shortened: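 Room-temperature AlphaScreen kinase assay; pre-activated HepG2 lysate as JNK3 source, biotin-GST-cJun(1-79) substrate, 10 uM ATP, compound 15 min preincubation.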
# [9] = biological target: 3',5'-cyclic-AMP phosphodiesterase 4B (Homo sapiens) (UniProt Q07343); assay: qHTS Assay for Inhibitors of PDE-IV (AID 607; active = well fitted activation curve with a large enough effect in the main read-out, with a control signal flat, not every such curve was filed as active; note: % of control where 0% means no effect); settings: HEK293 ACTOne CNG channel cells, membrane potential fluorescence; series mostly up to 22.9 µM
# Procedure, shortened: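 Live HEK293 cells with a modified cyclic nucleotide-gated (CNG) channel report intracellular cAMP via membrane-potential dye fluorescence (ex 535/em 590 nm). Endogenous PDE-IV was targeted. Compounds were tested at up to 22.9 uM final; RO 20-1724 100 uM served as control.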
# Chain of Cytochrome P450 1A2 (Homo sapiens) (P05177 whole entry, looked up): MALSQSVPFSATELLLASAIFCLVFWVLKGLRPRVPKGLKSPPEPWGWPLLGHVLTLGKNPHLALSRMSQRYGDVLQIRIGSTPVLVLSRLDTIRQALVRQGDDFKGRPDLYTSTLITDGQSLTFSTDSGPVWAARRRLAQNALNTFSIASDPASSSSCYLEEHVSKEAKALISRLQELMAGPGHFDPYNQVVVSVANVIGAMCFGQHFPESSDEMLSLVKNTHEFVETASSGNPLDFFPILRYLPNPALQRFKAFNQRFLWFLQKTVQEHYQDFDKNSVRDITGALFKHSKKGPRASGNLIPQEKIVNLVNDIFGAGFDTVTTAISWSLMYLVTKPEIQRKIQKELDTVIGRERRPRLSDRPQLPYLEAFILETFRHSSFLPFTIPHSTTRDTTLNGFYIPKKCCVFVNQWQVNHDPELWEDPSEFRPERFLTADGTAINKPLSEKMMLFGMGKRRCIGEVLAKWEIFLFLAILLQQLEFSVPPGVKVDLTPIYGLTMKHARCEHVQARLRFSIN
# Chain of Lysosomal acid glucosylceramidase (Homo sapiens) (P04062 whole entry, looked up): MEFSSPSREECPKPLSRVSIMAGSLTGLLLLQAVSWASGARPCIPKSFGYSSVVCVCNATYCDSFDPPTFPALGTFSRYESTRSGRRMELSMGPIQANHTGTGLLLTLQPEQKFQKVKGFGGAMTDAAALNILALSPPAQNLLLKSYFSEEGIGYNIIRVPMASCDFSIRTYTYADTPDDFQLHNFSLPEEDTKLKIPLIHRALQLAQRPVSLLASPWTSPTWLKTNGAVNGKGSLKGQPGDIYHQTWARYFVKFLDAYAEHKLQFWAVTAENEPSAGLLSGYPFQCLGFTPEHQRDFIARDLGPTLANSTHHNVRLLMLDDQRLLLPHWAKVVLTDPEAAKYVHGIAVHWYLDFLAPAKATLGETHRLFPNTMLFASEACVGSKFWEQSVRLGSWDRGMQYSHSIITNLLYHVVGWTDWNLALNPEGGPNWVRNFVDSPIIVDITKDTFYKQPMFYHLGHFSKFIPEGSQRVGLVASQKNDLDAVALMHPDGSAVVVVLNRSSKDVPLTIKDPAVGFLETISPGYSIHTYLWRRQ
# Chain of 3',5'-cyclic-AMP phosphodiesterase 4B (Homo sapiens) (Q07343 whole entry, looked up): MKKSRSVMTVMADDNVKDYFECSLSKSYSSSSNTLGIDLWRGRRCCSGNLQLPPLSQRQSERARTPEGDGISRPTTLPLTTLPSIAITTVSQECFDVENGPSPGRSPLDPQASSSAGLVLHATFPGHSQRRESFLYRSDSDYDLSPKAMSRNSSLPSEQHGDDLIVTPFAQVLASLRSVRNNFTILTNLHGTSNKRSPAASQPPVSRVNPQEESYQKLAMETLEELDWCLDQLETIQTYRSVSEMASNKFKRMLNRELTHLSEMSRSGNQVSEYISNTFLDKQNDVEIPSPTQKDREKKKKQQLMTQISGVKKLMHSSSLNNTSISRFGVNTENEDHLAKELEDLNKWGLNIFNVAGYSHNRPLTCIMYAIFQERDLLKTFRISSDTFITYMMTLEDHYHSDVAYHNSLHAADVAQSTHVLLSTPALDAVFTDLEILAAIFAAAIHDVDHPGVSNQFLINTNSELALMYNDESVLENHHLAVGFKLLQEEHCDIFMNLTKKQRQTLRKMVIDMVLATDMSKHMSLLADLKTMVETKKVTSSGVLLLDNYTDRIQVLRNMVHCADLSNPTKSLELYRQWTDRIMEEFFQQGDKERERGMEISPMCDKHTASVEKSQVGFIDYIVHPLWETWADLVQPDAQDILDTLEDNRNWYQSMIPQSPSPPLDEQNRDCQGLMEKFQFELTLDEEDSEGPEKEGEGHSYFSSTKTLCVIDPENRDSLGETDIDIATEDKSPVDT
# Chain of Glucocorticoid receptor (Homo sapiens) (P04150 whole entry, looked up, the tested form may be a part): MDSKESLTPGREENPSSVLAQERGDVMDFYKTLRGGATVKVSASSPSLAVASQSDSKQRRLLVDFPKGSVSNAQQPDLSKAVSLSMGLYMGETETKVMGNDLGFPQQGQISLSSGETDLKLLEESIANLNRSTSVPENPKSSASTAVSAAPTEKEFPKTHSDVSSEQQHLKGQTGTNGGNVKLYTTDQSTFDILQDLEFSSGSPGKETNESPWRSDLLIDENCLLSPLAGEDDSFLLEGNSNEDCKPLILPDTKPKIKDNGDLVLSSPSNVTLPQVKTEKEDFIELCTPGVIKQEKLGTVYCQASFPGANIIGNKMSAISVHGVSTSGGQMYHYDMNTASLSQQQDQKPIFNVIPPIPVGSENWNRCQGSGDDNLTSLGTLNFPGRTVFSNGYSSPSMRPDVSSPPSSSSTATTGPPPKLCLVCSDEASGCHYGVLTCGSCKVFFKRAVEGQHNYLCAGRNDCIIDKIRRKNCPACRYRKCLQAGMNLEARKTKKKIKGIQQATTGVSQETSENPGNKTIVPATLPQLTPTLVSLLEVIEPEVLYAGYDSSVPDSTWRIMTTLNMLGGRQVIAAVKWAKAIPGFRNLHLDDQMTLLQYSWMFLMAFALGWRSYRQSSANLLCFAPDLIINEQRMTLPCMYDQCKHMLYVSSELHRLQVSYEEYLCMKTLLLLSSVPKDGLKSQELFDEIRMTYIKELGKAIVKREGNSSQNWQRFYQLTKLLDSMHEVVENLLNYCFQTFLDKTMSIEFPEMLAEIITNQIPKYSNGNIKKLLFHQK
SMILES,Potency [1] [µM],"activity change, negative = inhibition [2] [%]",Potency [3],"activity change, negative = inhibition [4] [%]","activity, negative = inhibition [5] [%]",Potency [6] [µM],Potency [7] [µM],Potency [8],Potency [9],"activity change, negative = inhibition [3]"
C[C@@](N)(Cc1c[nH]c2ccccc12)C(=O)O,> 11.4,13.6,inactive,-4.57,10.9,> 46,> 9.22,inactive,inactive,–
C[N+](C)(C)c1ccc([C@H](N)C(=O)O)cc1,> 11.4,-0.163,inactive,-21.6,0.0481,> 46,> 9.22,inactive,inactive,–
CCN=C(N)CSS(=O)(=O)O,> 11.4,9.8,inactive,-7.3,-20,> 46,> 9.22,inactive,inactive,–
O=C(O)c1ccccc1C1c2ccccc2Oc2ccccc21,> 11.4,2.36,–,4.13,0.279,> 46,> 9.22,inactive,inactive,-20.4% [at 2.29 µM]
C[C@H](CCC(=O)O)[C@H]1CC[C@]2(C)[C@@H]3C(=O)C[C@H]4C(C)(C)[C@@H](O)CC[C@]4(C)[C@H]3C(=O)C[C@@]12C,> 11.4,4.2,inactive,21.4,8.37,> 46,> 9.22,inactive,inactive,–
Nc1ncnc2c1ncn2[C@H]1O[C@@H](C(=O)OCCO)[C@@H](O)[C@H]1O,> 11.4,1.75,inactive,21.4,25.7,> 46,> 9.22,inactive,inactive,–
O=C1COC(c2ccccc2O)=NN1CCCN1CCCC1,> 11.4,5.73,inactive,-11.6,5.21,> 46,> 9.22,inactive,inactive,–
N=C(N)[C@H](N=Nc1ccccc1)C(N)=O,> 11.4,20.5,0.794 µM (active),1.62,1.3,> 46,> 9.22,inactive,inactive,–
O=C(O)/C(=C\c1ccc(O)cc1)c1cccc2ccccc12,> 11.4,1.02,inactive,2.46,-8.2,> 46,> 9.22,inactive,inactive,–
N[C@@H](CSC(=O)c1ccccc1)C(=O)O,> 11.4,-5.26,inactive,3.72,4.69,> 46,> 9.22,inactive,inactive,–
N#C/C(=C\Nc1ccccn1)C(=O)C1CC1,> 11.4,7.75,1.26 µM (active),5.1,1.86,> 46,> 9.22,inactive,inactive,–
O=C(O)CCC(=O)c1ccc2sc3ccccc3c2c1,> 11.4,3.02,3.98 µM (active),7.45,-12.2,> 46,> 9.22,inactive,inactive,–
Cn1c(C[C@@H](O)c2nc3ccccc3n2C)nc2ccccc21,> 11.4,11.7,–,13.3,8.01,> 46,> 9.22,inactive,inactive,-2.6% [at 2.29 µM]
O=C1CN2CCN(CC2)CC(=O)Nc2ccc(cc2)S(=O)(=O)c2ccc(cc2)NC(=O)CN2CCN(CC2)CC(=O)Nc2ccc(cc2)S(=O)(=O)c2ccc(cc2)N1,> 11.4,5.33,inactive,5.58,12.3,> 46,> 9.22,inactive,inactive,–
Cc1ccc(S(=O)(=O)NCc2cccc([N+](=O)[O-])c2)cc1,> 11.4,-2.52,3.98 µM (active),6.53,2.25,> 46,> 9.22,inactive,inactive,–
OCCCNc1ncnc2[nH]ncc12,> 11.4,7.33,6.31 µM (active),0.588,-7.35,> 46,> 9.22,inactive,inactive,–
